Screens as filed in PubChem BioAssay.
The list is not random: actives were taken first. Their share in the collection is about 7%.
BAZ2B block: inhibitors of human BAZ2B bromodomain | AlphaScreen BAZ2B-H3K14Ac peptide displacement | Q9UIF8 | Potency, µM (series often up to 114 µM), most hits filed as inhibitors | 360,000 compounds, 4.4% hits; also: nearly all actives have a fitted effect of over 60% in size
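BAZ2B 50 nM plus b-H3(5-23)K14Ac 50 nM, PBS pH 7.4/0.01% Tween-20, 30 min RT; compound added (max 110 uM), 30 min RT; streptavidin donor/Ni-chelate acceptor beads 10 ug/mL final, 20 min dark; AlphaScreen read.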
HP1b binding inh: inhibitors of HP1-beta chromodomain binding to methylated histone tails; AlphaScreen HP1-beta / biotin-H3K9me3 peptide binding; Potency, µM (top dose mostly 114 µM), actives largely listed as inhibitors; 390,000 compounds, 0.56% hits; also: nearly all actives have a fitted effect of over 70% in size
Target sequence (P83916 whole entry, looked up): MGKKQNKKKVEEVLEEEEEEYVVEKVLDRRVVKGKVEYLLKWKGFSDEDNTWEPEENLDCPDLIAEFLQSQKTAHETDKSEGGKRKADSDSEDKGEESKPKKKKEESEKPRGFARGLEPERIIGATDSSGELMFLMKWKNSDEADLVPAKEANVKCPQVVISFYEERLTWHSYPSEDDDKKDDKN
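HP1-beta protein (50 nM final) preincubated 30 min at room temperature with biotinylated H3(1-18)K9me3 peptide (50 nM) in PBS pH 7.4, 0.01% Tween-20, then compound added for 30 min. AlphaScreen streptavidin donor/nickel chelate acceptor beads (10 ug/mL final), 30 min dark, luminescence read.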
GCN5L2 inh: inhibitors of human GCN5L2 histone acetyltransferase. Q92830. GCN5L2 HAT assay, ThioGlo1 CoA-SH fluorescence. Potency, µM (doses to about 58.9 µM), usual class: inhibitors. 390,000 compounds, 0.21% hits. AID 504327
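Free CoA generated was detected with ThioGlo1 (50uM) fluorescence at Ex340nm/Em540nm, read immediately and after 20 min at room temperature. Enzyme, 20 nM in HEPES pH 7.5 buffer, saw compounds 15 min before adding 75uM H3(1-25) peptide and 70uM acetyl-CoA.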
JMJD2A Tudor: blocks the human JMJD2A Tudor domain. O75164. 390,000 compounds, 4.4% hits. AlphaScreen JMJD2A-Tudor / H3K4me3 peptide binding. Potency, µM (titrated, usually from 114 µM), hits mostly inhibitors. AID 504339; also: nearly all actives have a fitted effect of over 50% in size
PLK1 PBD block: inhibitors of human PLK1 polo-box domain binding; P53350; AID 720504; Plk1 PBD binding of FITC phosphopeptide, fluorescence polarization; Potency, µM, most hits filed as inhibitors; 360,000 compounds, 2.8% hits; also: series mostly up to about 57 µM; nearly all actives have a fitted effect of over 65% in size
PI5P4K alpha inh: inhibitors of human PI5P4K alpha. PI5P4Kalpha enzyme, ADP-Glo luminescence, 60 min; hits give low values. max response, %. 330,000 compounds, 1.2% hits. AID 652105; active = max response of -50% or lower; inconclusive = between -30% and -50%; inactive = -30% or higher; also: value at the top dose of about 77 µM
Target sequence (P48426 whole entry, looked up): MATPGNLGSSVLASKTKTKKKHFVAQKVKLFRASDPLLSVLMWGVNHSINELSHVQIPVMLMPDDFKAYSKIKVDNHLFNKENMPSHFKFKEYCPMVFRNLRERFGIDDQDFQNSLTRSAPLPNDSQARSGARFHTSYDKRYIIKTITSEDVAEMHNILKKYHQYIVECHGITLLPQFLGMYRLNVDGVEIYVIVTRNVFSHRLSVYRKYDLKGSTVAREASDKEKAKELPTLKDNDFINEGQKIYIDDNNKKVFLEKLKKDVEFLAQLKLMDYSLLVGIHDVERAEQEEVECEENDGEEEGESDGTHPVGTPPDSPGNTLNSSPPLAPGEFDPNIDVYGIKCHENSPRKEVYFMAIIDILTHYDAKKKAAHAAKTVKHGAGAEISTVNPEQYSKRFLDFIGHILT
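Compounds were pin-transferred onto PI5P4Kalpha and substrate in HEPES pH 7.4 buffer with EGTA, CHAPS and 5% DMSO. ATP (5 microM final) started the reaction, which ran 60 minutes at room temperature before ADP-Glo detection.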
Numbers stand for hits; [ ] = another dose, or the depositor's remark. Unless noted, calls follow the shape of the dose curve; as a rule, active = well fitted curve in the direction sought with a large enough effect; inconclusive = small, poorly fitted or top-dose-only effect, or another doubt; inactive = no such curve, though single readings can be large; an effect the other way counts as inactive or inconclusive.

Results for Cc1cccc(NCc2n[nH]c(=S)n2-c2ccccc2)c1 ?
BAZ2B block: inconclusive; HP1b binding inh: inactive; GCN5L2 inh: inactive; JMJD2A Tudor: inactive; PLK1 PBD block: inactive; PI5P4K alpha inh: inactive

How did O=C(/C=C/c1ccc([N+](=O)[O-])cc1)N(c1ccccn1)C1CCCCC1 do in these assays?
HP1b binding inh: inconclusive; GCN5L2 inh: inactive; JMJD2A Tudor: 56µM; PLK1 PBD block: inconclusive; PI5P4K alpha inh: inconclusive

What do the screens show for `NC(=O)CC(c1ccccc1)c1ccco1` (stereo not drawn)?
BAZ2B block: inactive; HP1b binding inh: inactive; GCN5L2 inh: inactive; JMJD2A Tudor: inactive; PLK1 PBD block: inactive; PI5P4K alpha inh: inactive

How did Cc1ccc2ccc(C(Nc3ccccc3)c3ccccc3)c(O)c2n1 (stereo not drawn) do in these assays?
PLK1 PBD block: inactive; PI5P4K alpha inh: inactive

Results for N=c1c2c(ncn1-c1ccccc1)Oc1ccc3ccccc3c1C2c1ccc2c(c1)OCO2 (stereo not drawn) ?
JMJD2A Tudor: 45µM

What do the screens show for `Cc1cc(C)n2nc(C(=O)OCC(=O)N(Cc3ccccc3)C(C)C)nc2n1`?
BAZ2B block: inactive; HP1b binding inh: inactive; GCN5L2 inh: inactive; JMJD2A Tudor: inconclusive; PLK1 PBD block: inactive; PI5P4K alpha inh: inactive

How did COc1ccc(/C=C(\C#N)c2nc3ccc(C)cc3[nH]2)cc1Oc1ccc(C(F)(F)F)cc1[N+](=O)[O-] do in these assays?
BAZ2B block: inactive; HP1b binding inh: inactive; GCN5L2 inh: 2.8µM; JMJD2A Tudor: inactive; PLK1 PBD block: inactive; PI5P4K alpha inh: inactive

Results for CC(C)Cn1cnc2c(c(-c3ccccc3)c(-c3ccccc3)n2Cc2ccco2)c1=N ?
BAZ2B block: inconclusive; HP1b binding inh: inactive; GCN5L2 inh: inactive; JMJD2A Tudor: inconclusive; PLK1 PBD block: inactive; PI5P4K alpha inh: inactive

How did N#Cc1ccc(Nc2ccccc2)c(N)c1 do in these assays?
BAZ2B block: inactive; HP1b binding inh: inactive; GCN5L2 inh: inactive; JMJD2A Tudor: inactive; PLK1 PBD block: inactive; PI5P4K alpha inh: inactive

What do the screens show for `CCOc1ccc(N(C)C(CNS(=O)(=O)c2ccccc2)c2ccccc2)cc1` (stereo not drawn)?
BAZ2B block: 11µM; HP1b binding inh: inconclusive; GCN5L2 inh: inactive; JMJD2A Tudor: 28µM

How did O=C(O)/C=C/c1cccnc1 do in these assays?
BAZ2B block: inactive; HP1b binding inh: inactive; GCN5L2 inh: inactive; JMJD2A Tudor: inactive; PLK1 PBD block: inactive; PI5P4K alpha inh: inactive

Results for COc1ccc2ccccc2c1C(O)c1nccn1C (stereo not drawn) ?
HP1b binding inh: inactive; GCN5L2 inh: inactive; JMJD2A Tudor: inactive; PLK1 PBD block: 24µM

What do the screens show for `O=C(CCl)Nc1ccc(N=Nc2ccccc2)cc1`?
BAZ2B block: 40µM; HP1b binding inh: inactive; GCN5L2 inh: inactive; JMJD2A Tudor: inconclusive; PLK1 PBD block: inactive; PI5P4K alpha inh: inactive

How did Cc1c(NC(=O)CSc2ccc3c(c2)OCCO3)c(=O)n(-c2ccccc2)n1C do in these assays?
BAZ2B block: inactive; HP1b binding inh: inconclusive; GCN5L2 inh: inactive; JMJD2A Tudor: 50µM; PLK1 PBD block: 27µM; PI5P4K alpha inh: inactive

How did Cc1cc(C)nc(SCC(=O)NN=C2CCCC2)n1 do in these assays?
BAZ2B block: inactive; HP1b binding inh: inconclusive; GCN5L2 inh: inactive; JMJD2A Tudor: 18µM; PLK1 PBD block: 6.7µM; PI5P4K alpha inh: -50

How did Cc1ccc(NC(=O)c2sc3nc(N4CCOCC4)c4c(c3c2N)CCCC4)cc1 do in these assays?
PLK1 PBD block: inconclusive; PI5P4K alpha inh: inactive

What do the screens show for `COc1ccc(Nc2nc(C(=O)NCc3ccco3)cs2)cc1`?
BAZ2B block: 79µM; HP1b binding inh: inactive; GCN5L2 inh: inactive; JMJD2A Tudor: inconclusive; PLK1 PBD block: inactive; PI5P4K alpha inh: inactive

How did COc1ccc(N(CC(=O)NCc2ccco2)S(=O)(=O)c2ccc(C)cc2)cc1OC do in these assays?
BAZ2B block: inactive; HP1b binding inh: inactive; GCN5L2 inh: inactive; JMJD2A Tudor: inactive; PLK1 PBD block: inactive; PI5P4K alpha inh: inactive

Results for COc1ccc(OC)c(CNC(=O)c2cc3c(=O)oc4ccc(C)cc4c3s2)c1 ?
BAZ2B block: inactive; HP1b binding inh: inactive; GCN5L2 inh: inactive; JMJD2A Tudor: inactive

Results for CCOc1ccc(OCCN2CCCCC2)cc1 ?
BAZ2B block: 56µM; HP1b binding inh: inactive; GCN5L2 inh: inactive; JMJD2A Tudor: 10µM; PLK1 PBD block: inactive; PI5P4K alpha inh: inactive

Results for O=C(NCCc1ccccc1)N1c2ccccc2Sc2ccccc21 ?
BAZ2B block: inactive; HP1b binding inh: inconclusive; GCN5L2 inh: inactive; JMJD2A Tudor: inconclusive; PLK1 PBD block: 24µM; PI5P4K alpha inh: inactive

How did CN(C)c1ccc(CN(C(=O)/C=C/c2ccccc2Cl)C2CCS(=O)(=O)C2)cc1 (stereo not drawn) do in these assays?
BAZ2B block: 25.1µM; HP1b binding inh: inactive; GCN5L2 inh: inactive; JMJD2A Tudor: 44.7µM; PLK1 PBD block: inactive; PI5P4K alpha inh: inactive

Results for CCOC(=O)C(NC(=O)CC)(Nc1ccc(S(=O)(=O)Nc2cc(C)on2)cc1)C(F)(F)F (stereo not drawn) ?
BAZ2B block: inactive; HP1b binding inh: inactive; GCN5L2 inh: inactive; JMJD2A Tudor: inactive; PLK1 PBD block: inactive; PI5P4K alpha inh: inactive

How did O=Cc1cn(CC(=O)N2CCCCC2)c2ccccc12 do in these assays?
BAZ2B block: inactive; HP1b binding inh: inactive; GCN5L2 inh: inactive; JMJD2A Tudor: inactive; PLK1 PBD block: inactive; PI5P4K alpha inh: inactive

What do the screens show for `CCCOc1ccc(C(=O)Nc2ccc3oc(-c4ccncc4)nc3c2)cc1`?
BAZ2B block: inactive; HP1b binding inh: inactive; GCN5L2 inh: inactive; JMJD2A Tudor: inactive

How did COC(=O)/C(=C\C(=O)c1ccc([N+](=O)[O-])cc1)Nc1ccc(OC)cc1 do in these assays?
BAZ2B block: 5.6µM; HP1b binding inh: 11µM; GCN5L2 inh: inactive; JMJD2A Tudor: 18µM; PLK1 PBD block: inactive; PI5P4K alpha inh: inactive

How did Cc1nn(-c2ccc(F)cc2)c(-n2cccc2)c1C(=O)N1CCN(c2ccccc2F)CC1 do in these assays?
BAZ2B block: inactive; HP1b binding inh: inactive; GCN5L2 inh: inactive; JMJD2A Tudor: inactive

Results for O=C(Nc1ccc(Oc2ccccc2)cc1)c1csc([C@@H]2C[C@H](O)[C@@H](CO)O2)n1 ?
PLK1 PBD block: inactive; PI5P4K alpha inh: inactive

What do the screens show for `CCN(CC)C(=O)[C@H]1C[C@H](CC(=O)NC/C=C(\C)CCC=C(C)C)C(=O)N2CCc3c([nH]c4cc(-c5ccco5)ccc34)[C@]12C`?
HP1b binding inh: inconclusive; GCN5L2 inh: inactive; JMJD2A Tudor: 32µM; PLK1 PBD block: inactive; PI5P4K alpha inh: inactive

How did c1ccc(-c2ccc(CN3CCSCC3)cc2)cc1 do in these assays?
BAZ2B block: inconclusive; HP1b binding inh: inconclusive; GCN5L2 inh: inactive; JMJD2A Tudor: 20µM; PLK1 PBD block: inactive; PI5P4K alpha inh: inactive
